# Results taken from PubChem BioAssay (NCI).
# Where “and” joins values, the source holds several entries; their conditions need not be identical. Equal entries are not always repeated. The panel holds about 83,000 compounds, 20% with a hit somewhere; the sample as a whole holds those more often.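 Assay: single dose, 48 h. Readout: percent growth (0 = no net growth; negative = cell death). Active: <10.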 Calls of active or inactive are those of the source.
# Tested on: MDA-MB-468 breast
# Test: NCI-60 one-dose screen, 48 h (100 = growth as untreated, 0 = no growth, -100 = all killed)
# Settings: 10 µM unless noted
row,SMILES,growth
1,O=C(Nc1ccc(C(=O)/C=C/c2ccc(N3CCOCC3)cc2)cc1)Nc1ccc([N+](=O)[O-])cc1,91% (inactive)
2,CCN1C(=O)N(CC)C2C1NN=c1s/c(=C\c3ccc(Cl)cc3Cl)c(=O)n12 (stereo not given),5.35% (active)
3,Nc1nc(N)c2cc(S(=O)(=O)c3cccc(C(F)(F)F)c3)ccc2n1,38.9% (inactive)
4,O=C1N/C(=N\c2nnc(-c3ccc(O)cc3)s2)S/C1=C\c1ccccc1O,99.4% (inactive)
5,C[C@]12CC[C@H]3[C@@H](CC[C@H]4C[C@@H](O)CC[C@@]43C)[C@@H]1CC(=O)C2,113% (inactive)
6,Cc1cnc(Nc2ccc(OCCN3CCCC3)cc2)nc1Nc1cccc(S(=O)(=O)NC(C)(C)C)c1,-16.6% (active)
7,CC1C(/C=N/NC(N)=S)C(C#N)(C#N)C1(C#N)C#N (stereo not given),113% (inactive)
8,CCNC(=O)c1[nH]cc(-c2ccc(OC)cc2)c1-c1cc(OC)c(OC)c(OC)c1,18.5% (inactive)
9,CCOC(=O)c1cc2c(n1Cc1ccccc1)-c1oncc1CCC2,60.2% (inactive)
10,Cn1ccc(Nc2nccc(Oc3ccc(C(=O)Nc4cccc(F)c4)c(Cl)c3)n2)c1,-12.3% (active)
11,COC(=O)C(N)CSC(c1ccccc1)(c1ccccc1)c1ccccc1 (stereo not given),11.5% (inactive)
12,Cc1ccc(NC2=CC(=O)C(=O)c3ccccc32)cc1,-12.4% (active)
13,N=c1c2cc(-c3ccccc3)oc2ncn1/N=C/c1ccccc1,53.7% (inactive)
14,Cc1ccc(Cc2cnc(NC(=O)c3ccc4noc(-c5ccccc5)c4c3)s2)cc1,91% (inactive)
15,COc1cccc(-c2nn(-c3ccccc3)cc2-c2ccnc(N3CCN(C(=O)Nc4ccc(F)cc4)CC3)c2)c1,51.6% (inactive)
16,N#Cc1ccc(-n2nnc3ccccc32)cc1C#N,99.5% (inactive)
17,Cc1ccc(-c2cc(O)c(-c3ccc(C)cc3C)cc2O)c(C)c1,46.5% (inactive)
18,C=CC(=O)Nc1cccc(-c2nc(SC)nc(Nc3ccccc3OC)c2C#N)c1,18.2% (inactive)
19,c1ccc2c[n+](Cc3ccc4ccccc4n3)ccc2c1,-0.701% (active)
20,COc1ccc(-c2cnc(-c3ccc(Cl)cc3)[nH]2)cc1OC,84.7% (inactive)

row,SMILES,growth
1,c1ccc(COc2ccc(Nc3ncnc4c3cnn4-c3ccccc3)cc2)cc1,93.1% (inactive)
2,CCS(=O)(=O)OCCO[C@H]1Cc2cc3ccc(=O)oc3cc2OC1(C)C,97.9% (inactive)
3,CN1C(=O)CNC(=O)[C@H](NC(=O)c2nc3ccccc3cc2O)CSSC[C@H]1C(=O)NCCc1nc2ccccc2cc1O,16% (inactive)
4,COC(=O)/C=C/c1cc(O)c2c(c1)C(C(=O)OC)C(c1ccc(O)c(O)c1)O2 (stereo not given),27.3% (inactive) and 17.6% (inactive)
5,NCC(=O)NS(=O)(=O)OC[C@H]1O[C@@H](n2cnc3c(N)ncnc32)[C@H](O)[C@@H]1O,-34.3% (active)
6,CC1(O)CCCCC1O (stereo not given),108% (inactive)
7,CCCCCCCCN(CCCCCCCC)CC(O)c1cc(Cl)ccc1OC (stereo not given),32.6% (inactive)
8,COc1ccc2cc(-c3nn(-c4ccc(C(=O)O)cc4)cc3CO)ccc2c1,109% (inactive)
9,COc1cc(C2=NN(C(C)=O)C(c3cc(OC)c(OC)c(OC)c3)C2)ccc1O (stereo not given),15.9% (inactive)
10,CCN(CC)CCCCCCNc1cc(OC)cc2cccnc12,23.4% (inactive)
11,COc1cc(C2C=C(C)N=C3SC(C)=NN32)cc(OC)c1OC (stereo not given),106% (inactive)
12,COC(=O)CNC(=O)[C@@H](OC)[C@@H]1Cc2cc3cc(OC4CC(OC5CC(O)C(O)C(C)O5)C(O)C(C)O4)c(C)c(O)c3c(O)c2C(=O)[C@H]1OC1CC(OC2CC(OC3CC(C)(O)C(O)C(C)O3)C(O)C(C)O2)C(O)C(C)O1 (stereo not given in full),-22.3% (active)
13,CCOc1c(C#N)nnc2c(C#N)c(NC(=O)c3ccccc3)nn12,103% (inactive)
14,CCCN(CCC)CC(O)COc1ccccc1C(=O)Nc1ccccc1 (stereo not given),85.9% (inactive)
15,CC(C)=NNc1ccccn1,12.9% (inactive)
16,COc1ccc(C2c3[nH]c4ccc(Cl)cc4c3CCN2c2oc(CO)nc2C#N)cc1 (stereo not given),25.2% (inactive)
17,CCOC(=O)[C@@H]1CCCN(S(=O)(=O)c2ccc(S(=O)(=O)N(CC)CC)c(F)c2)C1,36% (inactive)
18,Oc1c(Cl)cc(Oc2cc(Cl)c(O)c(CN3CCOCC3)c2)cc1CN1CCOCC1,84% (inactive)
19,CC(C)(c1ccc(OCC(O)CNCc2ccco2)cc1)c1ccc(OCC(O)CNCc2ccco2)cc1 (stereo not given),98.1% (inactive)
20,COc1cc2nc(Cl)nc(Nc3cccc(C4=Nc5c(N)nc(N)nc5NC(c5ccc6c(c5)OCO6)C4)c3)c2cc1OC (stereo not given),81.7% (inactive)
